Source: PubChem
CYP2C9 act: increases human cytochrome P450 2C9 activity | recombinant CYP2C9, luciferin-H conversion, luminescence; active compounds read high; factor 1 = untreated enzyme, 0 = blocked | activation factor at 5 µM | hit rate 1.4% among 96,000;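 active = activation factor of 2 or more for CYP2C9 at a 5 µM dose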
Target sequence (P11712 whole entry, looked up): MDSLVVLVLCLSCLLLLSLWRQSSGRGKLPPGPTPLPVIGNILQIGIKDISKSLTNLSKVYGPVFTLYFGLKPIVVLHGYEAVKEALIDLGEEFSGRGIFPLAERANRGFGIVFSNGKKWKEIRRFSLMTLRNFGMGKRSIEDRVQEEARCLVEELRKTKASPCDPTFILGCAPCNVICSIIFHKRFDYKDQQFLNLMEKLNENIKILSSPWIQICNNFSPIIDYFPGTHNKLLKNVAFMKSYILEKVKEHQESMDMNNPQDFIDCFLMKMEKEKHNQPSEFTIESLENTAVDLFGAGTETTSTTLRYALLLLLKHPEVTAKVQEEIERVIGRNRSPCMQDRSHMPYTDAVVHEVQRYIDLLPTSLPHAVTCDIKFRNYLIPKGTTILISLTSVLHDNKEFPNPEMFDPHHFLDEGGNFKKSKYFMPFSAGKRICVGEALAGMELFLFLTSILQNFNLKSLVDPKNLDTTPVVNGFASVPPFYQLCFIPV
PostGolgi ctrl: inhibits growth of the yeast control strain. efflux-deficient yeast background strain, growth absorbance A615, 16 h. hit rate 5% among 98,000. inhibition, % at 10 µM
PostGolgi yeast: growth inhibition of a yeast mutant, post-Golgi transport screen; post-Golgi transport phenotypic cell assay; inhibition, % at 10 µM; hit rate 0.9% among 98,000;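 also: yeast cells grown in 1536-well plates; yeast grown about 18 h at 30C before absorbance read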
CYP2C19 activ: activators of human cytochrome P450 2C19 | recombinant CYP2C19, luciferin-H EGE luminescence; active compounds read high; 0 = fully inhibited enzyme, 1 = untreated enzyme | activation factor at 5 µM | 96,000 tested, under 10 active;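 active = activation factor of at least 2 at 5 µM in the primary screen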
CYP2C9 inhib: human CYP2C9 inhibition. P11712. CYP2C9 Supersomes, luciferin-H conversion, luminescence. inhibition, % at 5 µM. hit rate 20% among 96,000. AID 777;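 active = blocking of liver enzyme CYP2C9 beyond about 50% at 5 µM, limit read from the data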
CYP2C19 inhib: blocks human cytochrome P450 2C19; P33261; CYP2C19 Supersomes, luciferin-H EGE luminescence, 30 min; inhibition, % at 5 µM; hit rate 21% among 96,000;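 active = CYP2C19 inhibition above a set limit at 5 µM in the primary screen, cut at about 50% in these data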
Each line names hits and unclear results; the compound was inactive in the other large screens. Only some compounds are listed: those with a hit (about 32% of all), similar ones and a draw of the others. Rule as the data show it, unless noted: active = inhibition above about 30%; inactive = the rest.

O=C(NCc1ccccc1)c1ccc(S(=O)(=O)C(F)F)cc1	CYP2C19 inhib 68
COc1ccc(Nc2nc3ccccc3nc2NS(=O)(=O)c2cccs2)cc1	PostGolgi ctrl 35.5, CYP2C9 inhib 87.5
O=C(NC1CCCCC1)C(c1ccco1)N(Cc1ccco1)C(=O)c1ccco1 (stereo not given)	CYP2C9 inhib 63.1, CYP2C19 inhib 64.8
CCOC(=O)C1CCN(C(=O)CC(C)c2ccccc2)CC1 (stereo not given)	none
Cc1cc(C)nc(NS(=O)(=O)c2ccc(NC(=O)c3ccc4c(c3)OCO4)cc2)n1	CYP2C9 inhib 52
Clc1ccccc1-c1nnc2sc(-c3ccncc3)nn12	CYP2C19 inhib 80
COc1ccc(OC)c(NC(=O)C23CCC(C)(C(=O)O2)C3(C)C)c1 (stereo not given)	CYP2C9 act 2, CYP2C19 inhib 61
CC(=O)c1cccc(-n2c(CCC(=O)O)ccc2-c2cccs2)c1	none
O=C(CCCC(=O)N1CCCc2ccccc21)N1CCCc2ccccc21	CYP2C19 inhib 95
COc1cc2c(cc1NC(=O)CN(C)Cc1nc3ccccc3c(=O)[nH]1)oc1ccccc12	PostGolgi ctrl 59
COC(=O)c1ccccc1OCc1cccc(C)n1	none
C=CCNC(=O)CSc1nc2cc(C(=O)OCC)ccc2n1CC	CYP2C9 inhib 75, CYP2C19 inhib 96
CCOC(=O)N1CCN(C(=O)C(CC(C)C)NS(=O)(=O)c2ccc3c(c2)oc(=O)n3C)CC1 (stereo not given)	none
CCOc1ccccc1C(=O)N1c2ccccc2Sc2ccccc21	PostGolgi ctrl 42, CYP2C9 inhib 98, CYP2C19 inhib 87
O=C(NCc1ccc(F)cc1)c1cc2c(s1)CCCC2	CYP2C9 inhib 53
O=C(CN1CCCc2ccccc21)NC(=O)NCc1ccco1	CYP2C19 inhib 68.7
CC(=O)c1c(C)cc(C)c(CSc2nc(C)cc(=O)[nH]2)c1C	none (no result: PostGolgi ctrl, PostGolgi yeast)
CC(=O)Nc1ccc(-c2nnc(SCC(=O)n3c4c(c5ccccc53)CCCC4)n2C)cc1	none
c1ccc(-c2nnc3sc(CN4CCc5ccccc54)cn23)cc1	none (no result: CYP2C9 act, CYP2C19 activ, CYP2C9 inhib, CYP2C19 inhib)
CC1CCN(C(c2ccccc2)c2nnnn2C(C)(C)C)CC1 (stereo not given)	none
O=C(NCCN1CCCCC1)/C(=N\O)c1ccccc1	none
Cc1ccc(S(=O)(=O)NC(=O)NCc2ccccc2)cc1	none
COc1ccccc1N1CCN(C(=O)c2ccoc2C)CC1	CYP2C19 inhib 74
Cc1cc(C)c(-n2c(C)cc(/C=C3/NC(=O)NC3=O)c2C)c(C)c1	PostGolgi ctrl 64
O=C1[C@@H]2[C@H](C(=O)N1Cc1ccco1)[C@H]1C=C[C@@H]2C1	none
COC(=O)c1cc2n(n1)CCN(Cc1ccc(F)cc1)C2=O	none
COc1cccc(NC(=O)C(OC(=O)/C=C/c2ccc3c(c2)OCO3)c2ccccc2)c1 (stereo not given)	CYP2C9 inhib 69
COC(=O)c1cn(NC(=O)c2ccc(F)cc2)c(=O)c2ccccc12	none
COc1ccc2c(Cl)c(C(=O)NCCCn3ccnc3)sc2c1Cl	CYP2C9 inhib 88.2, CYP2C19 inhib 88.1
O=C(c1ccco1)N1CCN(C(=O)c2oc(=O)c3ccccc3c2-c2ccccc2)CC1	CYP2C9 inhib 60 (no result: PostGolgi ctrl)
COc1ccc2cnn(CCOc3ccccc3)c(=O)c2c1OC	none
CCOC(=O)C1CCN(Cc2c(F)cccc2Cl)CC1	none
O=Cc1ccc(OCC(=O)NC(=O)NC2CCCCC2)cc1	none
Cc1sc2nc(C3CC3)nc(SCC(=O)N3c4ccccc4CC3C)c2c1C (stereo not given)	CYP2C9 inhib 99, CYP2C19 inhib 65
Cc1nn(C)c(C)c1NC(=O)CCSc1nc(-c2ccco2)cc(C(F)(F)F)n1	CYP2C9 inhib 59.9
O=C(NCCN1CCN(c2ccccc2)CC1)C1CCN(S(=O)(=O)c2cccs2)CC1	none
COc1cccc2cc(C(=O)N(C)C3CCN(C)CC3)c(=O)oc12	none
CN1C(=O)C(O)(C2OC(C)(C)CCC2=O)c2ccccc21 (stereo not given)	none
CN(C)CCC(=O)c1ccc2c(c1)OCO2	none
COc1ccc2c(CC(=O)N3CCc4ccccc43)coc2c1	CYP2C19 inhib 64
